# Sampled rows, rich in hits. Any-hit rate of the full collection: about 6.2%.
# HT1080 IDH1KD tx: HT-1080 IDH1 knockdown cell toxicity (counter line); AID 686971; HT-1080 IDH1 knockdown viability, ATP luminescence, 48 h; Potency, µM (highest dose often 46.1 µM), hits mostly cytotoxic; hit rate 2% among 360,000
#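 Assay cells: HT-1080 with IDH1 knockdown, 750 per well, RPMI/5% FBS. Exposure: 48 h at 37 °C following 2 h pre-incubation. Read: CellTiter-Glo luminescence; fitted concentration-response, curve class assigned.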
# HT1080NT lethal: kills 2HG-producing HT-1080-NT fibrosarcoma cells; HT-1080-NT fibrosarcoma viability, CellTiter-Glo ATP luminescence, 48 h; Potency, µM (series often up to 46.1 µM), hits mostly cytotoxic; hit rate 1.6% among 360,000; AID 686970;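 note: NT is the 2HG producing partner of a matched IDH1 knockdown line; nearly all actives have a fitted effect of over 55% in size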
#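 Viability by CellTiter-Glo luminescence after 48 h compound exposure at 37C of HT-1080-NT cells (750/well, RPMI, 5% FBS). % activity scaled between DMSO wells and medium-only wells, then curve-fitted and categorized by curve class.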
# KB-3-1 tox: KB-3-1 parental cell cytotoxicity | KB-3-1 viability, CellTiter-Glo ATP luminescence, 72 h | Potency, µM (doses to about 46.1 µM), hits mostly cytotoxic | hit rate 1.4% among 400,000; note: nearly all actives have a fitted effect of over 60% in size
#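 Luminescent ATP read-out (CellTiter-Glo) measures survival of drug-naive KB-3-1 cells after 72 h compound exposure at 37 °C. Titration series was screened from lowest to highest concentration, with DMSO vehicle plates as background controls.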
# ATXN2 expr inh: ATXN2 expression inhibition; HEK-293 ATXN2-luciferase reporter, luminescence, 24 h; Potency, µM (series often up to 57 µM), hits mostly inhibitors; hit rate 0.72% among 360,000; AID 1745845; note: nearly all actives have a fitted effect of over 55% in size
#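 qHTS (up to 57 uM final) was run with 24 h compound exposure of reporter cells at 37 °C. Each well was multiplexed: SteadyGlo luminescence measured ATXN2-luciferase expression after a fluorogenic Gly-Phe-AFC viability readout (25 uM final).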
# KB-V1 cytotox: KB-V1 MDR subline cytotoxicity; KB-V1 MDR cells viability, CellTiter-Glo, 72 h; Potency, µM (doses to about 46.1 µM), hits mostly cytotoxic; hit rate 3.4% among 400,000; note: nearly all actives have a fitted effect of over 60% in size
#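 Cytotoxicity via CellTiter-Glo luminescence after 72 h compound exposure at 37 degrees C. Cells: drug-selected KB-V1 line, DMEM phenol-red free plus 10% FBS. Compounds tested at multiple concentrations; normalized data fitted to concentration-effect curves.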
# ATXN viability: cell viability loss in ATXN counter-screen; S2 cells (HEK-293 line with an ATXN2-luciferase reporter) viability, CellTiter-Fluor protease fluorescence, 24 h; Potency, µM (series often up to 56.7 µM), most hits filed as cytotoxic; hit rate 0.49% among 400,000; AID 651635; note: nearly all actives have a fitted effect of over 40% in size
# A number is an active result; . = inactive; ? = inconclusive; / = no result given; ! = not confirmed by another sample; [ ] = another dose, or the depositor's remark. Calls come from the whole dose curve; as a rule, active = well fitted curve in the direction sought with a large enough effect; inconclusive = small, poorly fitted or top-dose-only effect, or another doubt; inactive = no such curve, though single readings can be large; an effect the other way counts as inactive or inconclusive.
SMILES,HT1080 IDH1KD tx,HT1080NT lethal,KB-3-1 tox,ATXN2 expr inh,KB-V1 cytotox,ATXN viability
O=C(NCc1nc2ccccc2[nH]1)c1cccc(Cl)c1,/,/,.,.,.,.
Cc1ccc(CN2c3ccccc3-c3nc(SCC(=O)NCCc4ccccc4)ncc3S2(=O)=O)cc1,/,/,.,.,.,.
COc1ccc(C(CCNCc2ccc(F)cc2)c2ccc(F)cc2)cc1 (centres undefined),23µM,?,?,?,?,?
N#C/C(N=Nc1ccccc1O)=N\Nc1ccccc1O,9.2µM,20.6µM,16.4µM,?,?,15.8µM
CCCCc1c(-c2ccc(F)cc2)ncn1CCc1ccccc1OC,?,?,?,?,11.6µM,/
CC(CS(=O)(=O)c1ccc2c(c1)NC(=O)CS2)C(=O)N1CCN(c2cccc(Cl)c2)CC1 (centres undefined),.,.,23µM,.,.,.
Cc1nc(N2CCN(Cc3ccccc3)CC2)nc2c1C(=O)CCC2,.,.,?,.,18µM,.
COC(=O)C1=C(CS(=O)(=O)c2cc(Cl)ccc2OC)NC(=O)NC1c1ccccc1 (centres undefined),/,/,.,.,.,.
COc1cc(NC(=O)CCn2cnc3ccccc3c2=O)cc(OC)c1,/,/,.,.,.,.
CCOC(=O)c1c(C)[nH]c(C(=O)CSc2nnc(-c3cccs3)n2Cc2ccccc2)c1C,?,.,.,?,2.3µM,?
O=C(CC(=O)c1ccccc1)Nc1ccccn1,.,.,.,.,.,.
COc1ccc(-c2nnc(N3CCCCC3)c3ccccc23)cc1,.,.,?,?,12µM,.
Cc1c(C(=O)C(=O)N2CC=C(c3ccccc3)CC2)c2ccccc2n1C,2.3µM,2.6µM,2.9µM,.,3.7µM,.
COc1cccc(OCC(O)CN2CCN(CCN3C(=O)c4cccc5cccc(c45)C3=O)CC2)c1 (centres undefined),?,.,.,.,?,.
CN(Cc1cccs1)c1ncnc2ccc(-c3ccc4cn(C)nc4c3)cc12,/,/,?,/,.,/
COc1cc(/C=C2/SC(=S)N(C)C2=O)ccc1OC(=O)c1ccco1,.,.,.,.,.,.
COc1ccc(NC(=O)CN(C)C(=O)COc2ccccc2Cc2ccccc2)cc1,.,.[9.24 µM],.,.,.,.
O=[N+]([O-])c1ccc(Oc2cccc(Br)c2)c2ccncc12,?,20.6µM,?,.,?,.
COC(=O)c1ccccc1S(=O)(=O)N(Cc1cc2ccc(OC)cc2[nH]c1=O)CC1CCCO1 (centres undefined),.,.,.,.,14.6µM,.
COc1ccc(-c2cc(-c3ccccc3O)[nH]n2)cc1OC,?,?,.,.,.,.
Cc1ccc(-c2nnc(SCC(=O)Nc3ccccc3N3CCOCC3)o2)cc1,.,.,.,.,13µM,.
Cc1cccc2sc(NNC(=O)c3ccc(S(=O)(=O)N4CC(C)CC(C)C4)cc3)nc12 (centres undefined),16µM,?,?,?,.,.
COc1cc2nc(CN(CCO)C3CS(=O)(=O)CC3O)nc(N3CCCCC3)c2cc1OC (centres undefined),/,/,/,/,/,.
COc1ccc(OC)c(S(=O)(=O)Nc2ccc3c(c2)C(=O)OC3)c1,20.6µM,18.4µM,.,.,.,.
Cc1nc2ccccn2c1C(=O)/C=C/c1ccc(F)cc1,.,.,16µM,.,16µM,.
COc1cc(/C=C2/SC(=O)NC2=O)ccc1OC(=O)c1ccco1,.,.,10µM,.,?,?
O=S(=O)(c1ccc(Cl)cc1)N1c2ccccc2Oc2nc3ccccc3nc21,.,.,?,.,?,.
O=C(Nc1ccc(N2CCCC2)cc1)c1cccc(-c2cc3ccccc3oc2=O)c1,.,.,.,.,.,.
COc1ccc(C2NC(=S)NC(C)=C2C(=O)c2ccccc2)cc1OC (centres undefined),.,.,?,.,13µM,.
